Tau fibril FP: qHTS for Inhibitors of Tau Fibril Formation, Fluorescence Polarization; 280,000 compounds, 0.39% hits; K18 P301L tau heparin fibrillization, Alexa594 FP, 6 h; Microtubule-associated protein tau (Homo sapiens), P10636; Potency, µM (titrated, usually from 57.7 µM), without a hit: at the top dose activity, negative = inhibition, actives largely listed as inhibitors; also: nearly all actives have a fitted effect of over 55% in size
Target sequence (P10636 561-689 P618L limits assumed): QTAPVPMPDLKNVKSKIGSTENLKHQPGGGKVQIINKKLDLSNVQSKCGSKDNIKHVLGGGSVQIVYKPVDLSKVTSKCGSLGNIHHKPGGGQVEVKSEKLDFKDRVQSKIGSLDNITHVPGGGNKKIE
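Read-out: fluorescence polarization of Alexa 594-labeled tau (0.24 uM), 555 nm excitation, 632 nm emission. Mixtures held 15 uM unlabeled K18 P301L, compound and 20 uM heparin, pH 7 acetate buffer, incubated 6 hr at 37 C.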
TRb SRC2 PPI: qHTS for Inhibitors of the Interaction of Thyroid Hormone Receptor and Steroid Receptor Coregulator 2; AID 1469, 2008; Thyroid hormone receptor beta (Homo sapiens), P10828; 280,000 compounds, 0.065% hits; TRbeta-SRC2 peptide binding, fluorescence polarization; receptor liganded with 1 µM T3; Potency, µM (series often up to 106 µM), for inactives: at the top dose activity change, negative = inhibition, usual class: inhibitors;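 also: plate controls were bound peptide for no effect and peptide without receptor for full effect; nearly all actives have a fitted effect of over 50% in size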
Target sequence (P10828 whole entry, looked up): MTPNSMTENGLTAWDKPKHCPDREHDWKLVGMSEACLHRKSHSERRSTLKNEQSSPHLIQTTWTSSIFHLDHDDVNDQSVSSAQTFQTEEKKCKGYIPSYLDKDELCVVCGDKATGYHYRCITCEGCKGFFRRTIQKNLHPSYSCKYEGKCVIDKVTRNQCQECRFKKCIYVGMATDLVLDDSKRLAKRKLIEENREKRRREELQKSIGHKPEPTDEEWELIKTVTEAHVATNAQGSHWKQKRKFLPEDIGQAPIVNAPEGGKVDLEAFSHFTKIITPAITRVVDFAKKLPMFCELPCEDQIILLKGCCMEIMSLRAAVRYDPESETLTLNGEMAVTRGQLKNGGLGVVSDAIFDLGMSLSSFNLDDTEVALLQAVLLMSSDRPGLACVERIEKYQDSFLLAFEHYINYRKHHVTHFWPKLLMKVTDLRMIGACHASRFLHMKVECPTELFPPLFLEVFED
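Fluorescence polarization of 20 nM Texas Red SRC2 peptide (20-aa NR interaction domain) bound to 0.6 uM human TRb ligand-binding domain, with 1 uM T3, after 5 hr at ambient temperature; inhibition seen as decreased polarization.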
Tau fluor counter: Counterscreen qHTS for Inhibitors of Tau Fibril Formation, Fluorescence Polarization; tau K18 P301L Alexa594 fluorescence, heparin fibrillization; Potency, µM (series often up to 57.7 µM), inactives show top-dose activity change, negative = decrease; 280,000 compounds, 0.93% hits; AID 1463, 2008; also: nearly all actives have a fitted effect of over 55% in size
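Human tau K18 P301L (15 uM unlabeled, 0.24 uM Alexa 594-labeled) in 100 mM sodium acetate pH 7 with 20 uM heparin, 6 hr at 37 C. ThT 30 uM added, 1 hr ambient; Alexa 594 FP and total fluorescence read at 555/632 nm.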
Tau ThT inhib: qHTS for Inhibitors of Tau Fibril Formation, Thioflavin T Binding; AID 1460, 2008; Potency, µM (series often up to 57.4 µM), for inactives: at the top dose activity, negative = inhibition, hits mostly inhibitors; recombinant tau K18 P301L, heparin-induced fibrillization, ThT fluorescence; Microtubule-associated protein tau (Homo sapiens), P10636; 270,000 compounds, 2.1% hits; also: nearly all actives have a fitted effect of over 55% in size
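Fibril formation assay: tau K18 P301L at 15 uM with trace Alexa 594 label, heparin inducer 20 uM, pH 7 sodium acetate buffer, 37 C for 6 hr; endpoint ThT signal.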
TexasRed fluor: Total Fluorescence Counterscreen for Inhibitors of the Interaction of Thyroid Hormone Receptor and Steroid Receptor Coregulator 2; TRb/SRC2 Texas Red total fluorescence interference; Potency, µM (top dose mostly 106 µM), without a hit: at the top dose fluorescence change, negative = quenching; 280,000 compounds, 0.29% hits; AID 1479, 2009; active = well fitted curve in either direction with a large enough effect; inconclusive = small, poorly fitted or top-dose-only effect
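Flags fluorescent or light-absorbing compounds by total fluorescence, S + 2P, at 555 nm excitation and 632 nm emission. Mixture: 20 nM Texas Red SRC2 peptide, 0.6 uM human TRb LBD, 1 uM T3, 5% DMSO; compound exposure 5 h at ambient temperature.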
RGS12 GoLoco inh: qHTS Assay for Inhibitors of RGS12 GoLoco Motif Activity (Red Fluorophore); 230,000 compounds, 0.44% hits; Guanine nucleotide-binding protein G(i) subunit alpha-1 (Homo sapiens), P63096; Potency, µM (top dose mostly 61.6 µM), without a hit: top-dose activity, negative = inhibition, usual class: inhibitors; Gai1:RGS12 GoLoco peptide FP, rhodamine, 10 min; active = well fitted inhibition curve with a large enough effect, not every such curve was filed as active; inactive = no such curve, though single readings can be large or run the other way; also: nearly all actives have a fitted effect of over 30% in size
* hit, by the source's call; ? = inconclusive; / = no result given; [ ] = dose if it differs, or a comment. Hits are enriched below; roughly 3.2% of the tested compounds scored in any of these assays. Unless noted, calls follow the shape of the dose curve; as a rule, active = well fitted curve in the direction sought with a large enough effect; inconclusive = small, poorly fitted or top-dose-only effect, or another doubt; inactive = no such curve, though single readings can be large; an effect the other way counts as inactive or inconclusive. Unless noted, % is scaled to controls: 0 for no effect and ±100 for the full control effect; potency is read from the fitted curve at half-maximal effect.

SMILES | Tau fibril FP | TRb SRC2 PPI | Tau fluor counter | Tau ThT inhib | TexasRed fluor | RGS12 GoLoco inh
CCC(=O)OCCNc1cc(Sc2nccn2C)c2nonc2c1[N+](=O)[O-] | -10% | -8% | ? | 4.5µM* | 0% | -6%
COc1cccc(/C=N/NC(=O)c2oc3nc(-c4ccccc4)cc(-c4ccco4)c3c2N)c1 | 5% | -7% | -14% | ? | 0% | -5%
Fc1ccc(Nc2ccnc(-c3ccc4c(c3)OCO4)n2)cc1 | / | / | / | / | / | 3%
CC1(C)OC[C@@H]2O[C@@]3(C(=O)O)OC(C)(C)O[C@@H]3[C@@H]2O1 | / | 3% | / | / | -4% | /
CCC(C)Nc1nc(-c2cccc(OC)c2O)nc2ccccc12 (stereo unspecified) | ? | 0% | 16µM*[quencher] | ? | -20% | 6%
O=C1CCCCCN1Sc1ccccc1 | ? | 4% | -13% | 14µM* | 3% | /
CCOC(=O)C(C(=O)OCC)C(C(=O)OCC)N1CCOCC1 (stereo unspecified) | 0% | -21% | 3% | ? | 1% | 14µM*
COc1ccccc1/C=C1\S/C(=N/NC(=O)c2cccc(Br)c2)NC1=O | 1% | 11% | ? | 13µM* | -9% | 12%
Cc1ccc(CNC(=O)c2ccc3c(=O)n(CC4CCCO4)c(=S)[nH]c3c2)cc1 (stereo unspecified) | 0% | -21% | -10% | -9% | 2% | 2%
O=C1CC(/C=C/c2ccccn2)=Nc2ccccc2N1 | 4% | -2% | -12% | ? | 2% | 6%
Cc1ccc(Sc2cc(NCCCO)c([N+](=O)[O-])c3nonc23)cc1 | -16% | 2% | -31% | / | -3% | -11%
CCCn1cc(S(=O)(=O)c2ccc(CC)cc2)c(=O)c2cc(F)c(N(CC)CC)cc21 | 0% | 6% | 3% | 1% | 6% | /
Cc1ccc2nc(-c3ccc(Cl)c(NC(=O)c4cccc([N+](=O)[O-])c4C)c3)oc2c1 | -14% | -2% | -17% | -12% | 16µM*[quencher] | /
COc1ccc([C@H]2c3cc(OC)c(OC)cc3C[C@@H](C)[C@@H]2C)cc1OC | -2% | 1% | -7% | -14% | 0% | 4%
CC1(C)O[C@@H]2O[C@H]([C@@H]3COC(C)(C)O3)[C@H](N)[C@H]2O1 | / | / | / | / | / | 7%[14.2 µM]
O=[N+]([O-])c1ccc(Oc2cccc3cccnc23)c([N+](=O)[O-])c1 | -7% | -6% | 16µM*[quencher] | 8.9µM* | -4% | 16%
Cc1ccc(/C=C2\SC(=S)N(CC3CCCO3)C2=O)o1 (stereo unspecified) | ? | 5% | -24% | 16µM* | 9% | 92%
OCC(CO)(CO)N=Cc1c(O)ccc2ccccc12 | ? | ? | ? | 25µM* | -19% | 5%
Cc1c(C(=O)Nc2ccccc2)sc2nc(-c3cc4ccccc4oc3=O)[nH]c(=O)c12 | -4% | -2% | 2% | 4% | 282µM*[quencher] | /
CCc1ccc(-n2c(-c3ccccc3)c(C)n3c4c(=O)n(C)c(=O)n(C)c4nc23)cc1 | 7% | -17% | -16% | -9% | 56µM*[quencher] | /
CCN(CC)c1cc(C)c2cc(NC(=O)/C=C/c3ccccc3Cl)ccc2n1 | 9% | 11% | 7.9µM*[quencher] | 3.5µM* | -2% | /
CC/C=C\C/C=C\C/C=C\C/C=C\C/C=C\CCCCCC(=O)O | 2% | -4% | -1% | -3% | -5% | -2%
CCC(CC)c1nnc(NC(=O)c2ccc(N3CCCCC3)c([N+](=O)[O-])c2)s1 | 8% | 2% | 13% | 14% | 2% | 5%
CCN=C1S/C(=C\c2ccc(-c3cccc(C(=O)O)c3)o2)C(=O)N1CC | 2% | 2% | 2% | 1% | 2% | 69%
CC/C(C)=N/Nc1nc(-c2cc3cccc(OC)c3oc2=O)cs1 | -5% | 2% | ? | 18µM* | -10% | 8%
SMILES | Tau fibril FP | TRb SRC2 PPI | Tau fluor counter | Tau ThT inhib | TexasRed fluor | RGS12 GoLoco inh
Nc1ccccc1C(=O)C[C@@H](N)C(=O)O | -4% | -1% | -14% | -10% | -3% | 3%
C[C@@](N)(/C=C\c1ccccc1)C(=O)O | / | / | / | / | / | 0%[14.2 µM]
Cc1cc(/C=C2\SC(=S)NC2=O)c(C)n1C1CC1 | 5% | 1% | -28% | 13µM* | -1% | 38%
O=C1c2ccccc2-c2n[nH]c(=O)c3ccc(N4CCCCC4)c1c23 | -3% | 5% | ? | 14µM* | -9% | 8%
NC(N)=NC(N)=Nc1c(F)c(F)c(F)c(F)c1F | / | / | / | / | / | 4%[14.2 µM]
O=C(CSc1ncnc2c(-c3ccc(Cl)cc3)nsc12)c1ccccc1 | ? | -4% | ? | 18µM* | 3% | 27%
CN(Cc1ccccc1)C(=O)[C@H](Cc1ccc2ccccc2c1)NC(=O)[C@@H]1C[C@@H](O)CN1C(=O)c1cn(C)c2ccccc12 | -4% | 4% | -22% | ? | -3% | 14%
CSC(=Nc1ccc(Cl)cc1)N[n+]1ccccc1 | -6% | -1% | -2% | -2% | -1% | 7.1µM*
CC1(C)Cc2c(sc3[nH]c(=S)n(Cc4ccco4)c(=O)c23)CO1 | ? | 3% | -26% | 28µM* | -15% | 53%
CCOC(=O)C1(C)C=C(Nc2cccc(OC)c2)C(=O)N1c1ccccc1 (stereo unspecified) | 1% | -2% | -30% | ? | -1% | 31%
CCN(CC)c1ccc(/C=C2\SC(=O)N(C(C)C)C2=O)o1 | 4% | 5% | ? | 25µM* | 0% | 82%
CN(C)c1ccc(C(c2nnnn2C(C)(C)C)N2CCc3ccccc3C2)cc1 (stereo unspecified) | 5% | 2% | -10% | ? | -4% | -3%
Cc1cc(N2CCCCC2)nc2ccc(NC(=O)c3cccc(F)c3)cc12 | 10% | 5% | 13µM*[quencher] | ? | 0% | /
